Source: PubChem (National Center for Advancing Translational Sciences (NCATS))
The list is not random: actives were taken first. Their share in the collection is about 10%.
JMJD2A Tudor inh: qHTS Assay for Inhibitors of JMJD2A-Tudor Domain; Lysine-specific demethylase 4A (Homo sapiens), O75164; AlphaScreen JMJD2A-Tudor / H3K4me3 peptide binding; Potency, µM (series often up to 114 µM), most hits filed as inhibitors; 4.4% of 390,000 active; further: nearly all actives have a fitted effect of over 50% in size
BAZ2B block: qHTS Assay for Inhibitors of BAZ2B; Bromodomain adjacent to zinc finger domain protein 2B (Homo sapiens), Q9UIF8; AlphaScreen BAZ2B-H3K14Ac peptide displacement; Potency, µM (series often up to 114 µM), usual class: inhibitors; 4.4% of 360,000 active; further: nearly all actives have a fitted effect of over 60% in size
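In this displacement format the biotinylated H3(5-23) peptide acetylated at Lys14 serves as ligand at 50 nM, with BAZ2B at 50 nM in PBS pH 7.4 containing 0.01% Tween-20. Donor and acceptor beads are 10 ug/mL final.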
HP1b binding inh: HTS for Inhibitors of HP1-beta Chromodomain Interactions with Methylated Histone Tails; Chromobox protein homolog 1 (Homo sapiens), P83916; AID 540317, 2011; 0.56% of 390,000 active; Potency, µM (top dose mostly 114 µM), hits mostly inhibitors; AlphaScreen HP1-beta / biotin-H3K9me3 peptide binding; further: nearly all actives have a fitted effect of over 70% in size
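AlphaScreen: HP1-beta (50 nM) preformed 30 min with biotin-H3(1-18)K9me3 peptide (50 nM) in PBS pH 7.4, 0.01% Tween-20. Compound added for 30 min at RT, then streptavidin donor/nickel chelate acceptor beads (10 ug/mL) for 30 min.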
G9a block: qHTS Assay for Inhibitors of Histone Lysine Methyltransferase G9a. 8.8% of 350,000 active. Potency, µM (series often up to 102 µM), actives largely listed as inhibitors. Histone-lysine N-methyltransferase EHMT2 (Homo sapiens), Q96KQ7. G9a H3K9 monomethylation, AlphaScreen, 2 h; further: nearly all actives have a fitted effect of over 75% in size
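Signal arises when biotinylated H3K9 peptide, once monomethylated, bridges streptavidin donor and antibody-captured acceptor beads. Enzyme at 20 nM was preincubated 15 min with test compounds; peptide 500 nM and SAM 20 uM then reacted for 2 h.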
GLS inhibitor: qHTS for Inhibitors of Glutaminase (GLS); Glutaminase kidney isoform, mitochondrial (Homo sapiens), O94925; GLS enzymatic activity, qHTS titration; Potency, µM (series often up to 45.5 µM), actives largely listed as inhibitors; 0.21% of 410,000 active
Target sequence (O94925 whole entry, looked up, canonical isoform): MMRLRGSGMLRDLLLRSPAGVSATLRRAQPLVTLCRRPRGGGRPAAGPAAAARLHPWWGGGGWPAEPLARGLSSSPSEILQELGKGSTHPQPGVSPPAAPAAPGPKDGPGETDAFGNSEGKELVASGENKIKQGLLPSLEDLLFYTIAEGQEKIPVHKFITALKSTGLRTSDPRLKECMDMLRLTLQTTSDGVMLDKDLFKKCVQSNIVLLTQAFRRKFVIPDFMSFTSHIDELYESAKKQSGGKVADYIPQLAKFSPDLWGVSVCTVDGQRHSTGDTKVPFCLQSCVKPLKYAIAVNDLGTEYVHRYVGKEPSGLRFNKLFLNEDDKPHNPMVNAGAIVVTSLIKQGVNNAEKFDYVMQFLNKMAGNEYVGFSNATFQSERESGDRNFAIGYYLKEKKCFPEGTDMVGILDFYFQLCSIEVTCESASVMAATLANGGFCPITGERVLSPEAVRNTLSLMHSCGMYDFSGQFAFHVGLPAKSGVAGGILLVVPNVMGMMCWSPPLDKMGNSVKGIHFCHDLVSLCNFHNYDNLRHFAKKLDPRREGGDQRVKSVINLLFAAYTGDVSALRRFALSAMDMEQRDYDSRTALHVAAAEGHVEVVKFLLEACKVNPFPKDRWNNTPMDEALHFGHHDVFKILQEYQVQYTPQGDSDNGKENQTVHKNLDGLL
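hKGA; 45 mM KH2PO4 pH 8.2 + 0.02% Tween-20; cpd via pin tool; 1 mM Gln soln; GluOx/HRP/Amplex Red; RT 30 min; fluor. t0 & final.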
Numbers stand for hits; [ ] = remark or other dose. The call rests on the fitted dose curve; in most records, active means well fitted curve in the direction sought with a large enough effect; inconclusive means small, poorly fitted or top-dose-only effect, or another doubt; inactive means no such curve, though single readings can be large; an effect the other way counts as inactive or inconclusive.

How did C=CCOC(=O)C1=C[C@H](c2csc3ccccc23)[C@@H](CCCO)[C@H](OCC)O1 do in these assays?
JMJD2A Tudor inh: inactive; BAZ2B block: inactive; HP1b binding inh: inactive; G9a block: inactive; GLS inhibitor: inactive

How did O=[N+]([O-])c1ccccc1/C=N/n1c(-c2cccnc2)n[nH]c1=S do in these assays?
JMJD2A Tudor inh: 2.24µM; BAZ2B block: inactive; HP1b binding inh: inactive; G9a block: 2.51µM; GLS inhibitor: inactive

How did CC(C)CCNC(=O)c1nn(C)c2c1CSc1ccccc1-2 do in these assays?
JMJD2A Tudor inh: inactive; BAZ2B block: inactive; HP1b binding inh: inactive; G9a block: inconclusive; GLS inhibitor: inactive

What do the screens show for `COc1ccc(C(=O)N2CCC(C(=O)N3CCN(c4ccc(OC)cc4)CC3)CC2)cc1`?
JMJD2A Tudor inh: inactive; BAZ2B block: inactive; HP1b binding inh: inactive; G9a block: inconclusive; GLS inhibitor: inactive

What do the screens show for `COc1cc(/C=N/N(C)c2ccccc2)ccc1O`?
JMJD2A Tudor inh: 56.2µM; BAZ2B block: 44.7µM; HP1b binding inh: inconclusive; G9a block: 14.1µM; GLS inhibitor: inactive

How did O=C(C(Cl)c1ccccc1)N1CCOCC1 (centres undefined) do in these assays?
JMJD2A Tudor inh: inactive; BAZ2B block: inactive; HP1b binding inh: inactive; G9a block: 22.4µM; GLS inhibitor: inactive

How did O=S(=O)(CCOc1ccccc1)c1nc2ccccc2[nH]1 do in these assays?
JMJD2A Tudor inh: inactive; BAZ2B block: inactive; HP1b binding inh: inactive; G9a block: inconclusive; GLS inhibitor: inactive

How did Cc1cc(C)c(C)c(S(=O)(=O)N2CCN(C(=O)c3ccco3)CC2)c1C do in these assays?
JMJD2A Tudor inh: inactive; HP1b binding inh: inactive; GLS inhibitor: inactive

What do the screens show for `O=S(=O)(c1ccc(Cl)c(NC(=S)N/N=C/c2ccc(O)cc2)c1)N1CCOCC1`?
JMJD2A Tudor inh: inconclusive; BAZ2B block: inactive; HP1b binding inh: inactive; G9a block: 1.4µM; GLS inhibitor: inactive

What do the screens show for `CCOc1ccc(/C=N/NC(=O)Nc2ccccc2)cc1`?
JMJD2A Tudor inh: inactive; BAZ2B block: inactive; HP1b binding inh: inactive; G9a block: inactive[12.7 µM]; GLS inhibitor: inactive

How did Cc1ccc(NC(=O)CN2CCN(C)CC2)cc1Br do in these assays?
JMJD2A Tudor inh: 5.6µM; BAZ2B block: 50µM; HP1b binding inh: inconclusive; GLS inhibitor: inactive

Results for CC1SC(=S)N(c2ccc(N(C)C)cc2)C1=O (centres undefined) ?
JMJD2A Tudor inh: inconclusive; BAZ2B block: inconclusive; HP1b binding inh: inactive; G9a block: 45µM; GLS inhibitor: inactive

Results for O=C(CSc1nnc(Cn2c(=O)sc3ccccc32)n1-c1ccccc1)NCc1ccco1 ?
JMJD2A Tudor inh: inactive; BAZ2B block: inactive; HP1b binding inh: inactive; G9a block: inactive; GLS inhibitor: inactive

Results for CN1CCN(C(=S)Nc2ccc(S(N)(=O)=O)cc2)CC1 ?
JMJD2A Tudor inh: inactive; BAZ2B block: inactive; HP1b binding inh: inactive; G9a block: 40µM; GLS inhibitor: inactive

How did Cc1cc(C(=S)N2CCOCC2)c(C)n1-c1ccc(Cl)cc1 do in these assays?
JMJD2A Tudor inh: 28.2µM; BAZ2B block: 50.1µM; HP1b binding inh: 44.7µM; G9a block: 3.16µM; GLS inhibitor: inactive

Results for COc1ccc(N2CCN(C(CNS(=O)(=O)c3ccc4c(c3)OCCO4)c3ccco3)CC2)cc1 (centres undefined) ?
JMJD2A Tudor inh: inconclusive; BAZ2B block: inconclusive; HP1b binding inh: inconclusive; G9a block: 7.9µM; GLS inhibitor: inactive

What do the screens show for `CC1CC(C)CN(CCOc2ccc(Cl)cc2Cl)C1` (centres undefined)?
JMJD2A Tudor inh: 2.8µM; BAZ2B block: 56µM; HP1b binding inh: inconclusive; G9a block: inconclusive; GLS inhibitor: inactive

What do the screens show for `CN(C)S(=O)(=O)c1cccc(NC(=O)c2ccc3c(c2)S(=O)(=O)N=C2CCCCCN23)c1`?
BAZ2B block: inactive; G9a block: 31.6µM

How did CCCc1cc(C(=O)N2CCCC(Cc3cccc(Cl)c3)(C(=O)OCC)C2)n(C)n1 (centres undefined) do in these assays?
JMJD2A Tudor inh: inactive; BAZ2B block: inactive; HP1b binding inh: inactive; G9a block: inactive; GLS inhibitor: inactive

Results for O=C(Nc1ccc2oc(-c3cccnc3)nc2c1)c1ccc(-c2ccc(OC(F)(F)F)cc2)o1 ?
JMJD2A Tudor inh: inactive; BAZ2B block: inactive; HP1b binding inh: inactive; G9a block: inconclusive; GLS inhibitor: inactive

Results for CCCCn1c(N)c(N(CCC(C)C)C(=O)c2ccc(-c3ccc([N+](=O)[O-])cc3)o2)c(=O)[nH]c1=O ?
JMJD2A Tudor inh: inactive; BAZ2B block: inactive; HP1b binding inh: inactive; G9a block: inactive[12.7 µM]; GLS inhibitor: inactive

Results for C(=N\Nc1nc(-c2ccccc2)cs1)/c1ccco1 ?
JMJD2A Tudor inh: inconclusive; BAZ2B block: 40µM; HP1b binding inh: inconclusive; G9a block: 13µM; GLS inhibitor: inactive

How did CCc1ccc(C(=O)NC2CCCCC2)s1 do in these assays?
JMJD2A Tudor inh: inactive; BAZ2B block: inactive; HP1b binding inh: inactive; G9a block: inactive; GLS inhibitor: inactive

How did COc1cccc(-c2nn3c(-c4ccccn4)nnc3s2)c1 do in these assays?
JMJD2A Tudor inh: 79.4µM; BAZ2B block: inactive; HP1b binding inh: inactive; G9a block: inactive; GLS inhibitor: inactive

Results for COCCCn1c2nc3ccccc3nc2c2c(=O)n(-c3ccccc3OC)cnc21 ?
JMJD2A Tudor inh: inactive; BAZ2B block: inactive; HP1b binding inh: inactive; G9a block: inactive; GLS inhibitor: inactive

What do the screens show for `Cc1ccc(C(=O)Nc2c(C)cc(-c3ccc(Cl)cc3)oc2=O)cc1`?
JMJD2A Tudor inh: inactive[11.4 µM]; BAZ2B block: inactive; HP1b binding inh: inactive; G9a block: inactive; GLS inhibitor: inactive

Results for COc1ccc(CCNc2ncnc3cc(OC)c(OC)cc23)cc1OC ?
JMJD2A Tudor inh: inactive; BAZ2B block: inactive; HP1b binding inh: inactive; G9a block: inactive; GLS inhibitor: inactive

How did Cc1ccccc1N/C(=C(/C(Cl)=C(Cl)Cl)[N+](=O)[O-])n1nnc2ccccc21 do in these assays?
JMJD2A Tudor inh: inconclusive; BAZ2B block: 50µM; HP1b binding inh: inactive; G9a block: 10µM; GLS inhibitor: inactive

What do the screens show for `CCOC(=O)Cn1nc(-c2ccccc2)nc1-c1ccccc1`?
JMJD2A Tudor inh: 5.6µM; BAZ2B block: inactive; HP1b binding inh: inactive; G9a block: inactive; GLS inhibitor: inactive

Results for CC(=O)N(/N=C1\Sc2ccccc2C1=O)c1cccc(C)c1 ?
JMJD2A Tudor inh: inactive; BAZ2B block: 40µM; HP1b binding inh: inactive; G9a block: inconclusive; GLS inhibitor: inactive

How did O=C(O)c1ccc(N/N=C/c2cc(Br)cs2)cc1 do in these assays?
JMJD2A Tudor inh: inactive; BAZ2B block: inactive; HP1b binding inh: inactive; G9a block: inactive; GLS inhibitor: 8.91µM
